The list is not random: actives were taken first. Their share in the collection is about 1.1%.
OPRM1-OPRD1 inv = inverse agonist of human OPRM1-OPRD1 heterodimerization; cell-based MOR-DOR heterodimer luminescence, inverse agonism; inhibition, % at 9.3 µM; hit rate 0.21% among 340,000; AID 504357; in the data active = inhibition above about 22%, passing the limit was not always enough;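 note: 0% = cells with DMSO and 100% = wells without cells with DMSO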
HTR5A ag = counter-screen for OPRM1-OPRD1 agonists: human HTR5A agonism; P47898; AID 504692; hit rate 0.61% among 340,000; activation, % at 9.3 µM; HTR5A agonist assay, luminescence, cell-based; in the data active = activation mostly above about 9.5%, no sharp cut-off; inactive = mostly below about 7.6%;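 note: 0% = cells with vehicle only and 100% = reference agonist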
Target sequence (P47898 whole entry, looked up): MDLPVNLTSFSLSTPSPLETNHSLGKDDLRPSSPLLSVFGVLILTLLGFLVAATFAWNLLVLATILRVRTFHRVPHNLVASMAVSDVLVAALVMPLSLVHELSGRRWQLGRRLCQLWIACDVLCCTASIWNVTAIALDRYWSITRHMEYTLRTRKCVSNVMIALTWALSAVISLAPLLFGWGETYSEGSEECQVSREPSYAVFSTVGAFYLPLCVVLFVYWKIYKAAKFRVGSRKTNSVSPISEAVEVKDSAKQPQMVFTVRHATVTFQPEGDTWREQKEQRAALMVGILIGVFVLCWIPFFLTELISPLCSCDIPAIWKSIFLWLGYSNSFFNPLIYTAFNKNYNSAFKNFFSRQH
HTR5A inv ctr = HTR5A inverse agonism, opioid heterodimer counter-screen; P47898; HTR5A cell line, luminescence; inhibition, % at 9.3 µM; hit rate 0.083% among 340,000; AID 504634; in the data active = inhibition mostly above about 23%, no sharp cut-off; inactive = mostly below about 18%;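 note: 0% = cells with DMSO and 100% = no-cell wells with DMSO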
MOR-DOR ag = OPRM1-OPRD1 heterodimerization agonism; P35372+P41143; cells, luminescence; activation, % at 9.3 µM; hit rate 0.3% among 340,000; in the data active = activation above about 18%;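 note: 0% = vehicle-treated cells and 100% = reference agonist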
MOR-DOR inv conf = confirmation of human OPRM1-OPRD1 heterodimerization inverse agonists; shares compounds with OPRM1-OPRD1 inv; cells expressing OPRM1/OPRD1 heterodimer, luminescence; inhibition, % at 9.3 µM; hit rate 20% among 580; in the data active = inhibition above about 32%;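 note: 0% = cells with DMSO and 100% = wells lacking cells with DMSO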
HTR5A inv ctr2 = counter-screen for OPRM1-OPRD1 inverse agonists: human HTR5A inverse agonism. shares compounds with OPRM1-OPRD1 inv. HTR5A-expressing cells, luminescence. inhibition, % at 9.3 µM. 580 tested, under 10 active; call rule not given here;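 note: 0% = cells with DMSO and 100% = no-cell wells with DMSO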
Numbers without * were called inactive; i = inactive; · = no result shown.

SMILES | OPRM1-OPRD1 inv | HTR5A ag | HTR5A inv ctr | MOR-DOR ag | MOR-DOR inv conf | HTR5A inv ctr2
O=C(NCCOc1ccc(Cl)cc1)C(=O)NCC1CCCO1 (stereo not drawn) | 5.0 | -1.6 | 9.3 | -0.9 | · | ·
O=C(CSc1nc2ccccc2s1)Nc1ccc2c(c1)OCO2 | -33.2 | -1.0 | 2.7 | 4.6 | · | ·
CCOc1ccc(CNC(=O)CCCn2ccc3cc(S(=O)(=O)N4CCCC4)ccc32)cc1 | 6.9 | 3.8 | -15.2 | -1.3 | · | ·
Cn1cnc([N+](=O)[O-])c1S(=O)(=O)Oc1cccc2ccccc12 | 24.3 | -5.3 | 21.5 | -4.7 | · | ·
COc1ccc(N=C2C(=O)Nc3c(C)cccc32)cc1 | 61.6* | -6.8 | 24.8 | -11.4 | 51.2* | 24.2
Cc1ccc(C(=O)COC(=O)CCN2C(=O)C3C4CCC(C4)C3C2=O)cc1[N+](=O)[O-] (stereo not drawn) | 54.7* | -6.0 | 20.7 | -9.9 | 47.7* | 20.6
COc1ccc(N=C2C(=O)Nc3ccc(C)c(Br)c32)cc1 | 69.5* | -1.6 | 6.1 | -13.9 | -51.7 | -3.4
COC(=O)[C@]1(C)N[C@H](CN(C)C(=O)c2ccc(C)cc2)[C@@H]2C(=O)N(C)C(=O)[C@@H]21 | 7.6 | 1.9 | -7.1 | -1.6 | · | ·
Cc1c(CCC(=O)N2CCC[C@H]2C(=O)O)c(=O)oc2cc3oc4c(c3cc12)CCCC4 | 0.9 | -2.1 | -15.5 | -0.2 | · | ·
Cc1onc(NC(=O)c2ccc(Cl)cc2Cl)c1Br | 8.8 | -2.4 | 13.0 | -1.7 | · | ·
COc1ccc(C(CNC(=O)c2cccc(S(=O)(=O)Nc3ccc(F)cc3)c2)N(C)C)cc1 (stereo not drawn) | -20.2 | -4.3 | 10.4 | 3.9 | · | ·
CC(=O)C1=C(c2ccccc2)N(C(C)=O)n2c(C)nnc2S1 | 86.3* | -1.9 | 4.9 | -17.0 | 16.4 | 12.5
CCOC(=O)C(OC(=O)c1sc(=S)n(C)c1C)C(C)=O (stereo not drawn) | 39.4* | -1.3 | 3.7 | -7.3 | 21.5 | 18.3
O=C(NCc1ccccc1)c1nc(S(=O)(=O)Cc2ccccc2)ncc1Cl | 34.8* | -8.1 | 25.1 | -6.5 | 7.9 | 4.4
CCC(C)c1c(O)nc(SCC(=O)N2CCOCC2)[nH]c1=O (stereo not drawn) | -2.1 | -1.1 | 16.7 | 0.4 | · | ·
CCn1c(=O)n(CC)c2cc(S(=O)(=O)Nc3c(C)cccc3C)ccc21 | 12.1 | -2.6 | 7.3 | -2.4 | · | ·
Cc1ccccc1Nc1c(-c2ccc(N3CCOCC3)cc2)nc2cnccn12 | 13.8 | -0.1 | -35.1 | -2.6 | · | ·
Cc1ccc(C(=O)COC(=O)CCC(=O)Nc2ccccc2Cl)cc1[N+](=O)[O-] | 45.1* | -2.3 | 6.0 | -8.9 | -8.6 | -25.2
Cc1ccccc1-n1c(=O)n(Cc2ccccc2)c(=O)c2[nH]cnc21 | 19.3 | -7.9 | 3.5 | -3.7 | · | ·
Cc1ccc(S(=O)(=O)n2cc(-c3ccccc3)c(N)n2)cc1 | -11.1 | 2.5 | 21.4 | 2.0 | · | ·
Cc1ccc2c(c1Br)/C(=N/N1C(=O)c3ccccc3C1=O)C(=O)N2 | 65.3* | -2.9 | -1.5 | -11.0 | -33.8 | -21.2
CCOC(=O)c1ccc(NC(=S)NC(=O)C2CCCC2)cc1 | -8.1 | 0.1 | -0.2 | 1.4 | · | ·
CCOC(=O)/C=C1\SCC(=O)N1CC(=O)Nc1ccc(OC)c(OC)c1 | 7.3 | 2.5 | -14.7 | -1.3 | · | ·
CCOC(=O)C(CC)Sc1nnc2n1C(C)(C)Cc1ccccc1-2 (stereo not drawn) | 13.4 | -2.8 | 13.2 | -2.7 | · | ·
COc1cc(OC)cc(C(=O)NC(=S)Nc2nnn(C)n2)c1 | 41.1* | -1.4 | 0.7 | -8.2 | 24.8 | 7.0
SMILES | OPRM1-OPRD1 inv | HTR5A ag | HTR5A inv ctr | MOR-DOR ag | MOR-DOR inv conf | HTR5A inv ctr2
Cc1ccc(NC2(C#N)C(=O)Nc3ccccc32)cc1C (stereo not drawn) | 55.6* | -5.5 | 14.0 | -11.7 | -244.4 | -0.5
O=C1C(=O)N(Cc2cccc([N+](=O)[O-])c2)c2ccccc21 | 51.6* | 1.0 | 17.5 | -10.3 | 17.3 | 12.9
CCN(Cc1nc(-c2ccccc2)no1)C(=O)c1ccc2c(c1)OCO2 | 4.6 | 1.4 | -7.5 | -0.9 | · | ·
Cc1ccc(C(=O)COC(=O)CN2C(=O)C3C4CCC(C4)C3C2=O)cc1[N+](=O)[O-] (stereo not drawn) | 53.4* | -6.4 | 22.8 | -8.6 | -31.8 | 4.9
O=C(CN1C(=O)C(=O)c2ccccc21)NCCc1ccccc1 | 56.4* | -8.9 | 25.4 | -11.0 | 9.4 | 11.4
CCOC(=O)c1c(NC(=O)CN2CCC(C)CC2)sc(C)c1C | -13.4 | -1.2 | 3.1 | 2.8 | · | ·
CC(C)NC(=O)CN1C(=O)C(=O)c2ccccc21 | 46.8* | -3.2 | 8.4 | -9.4 | -57.6 | -163.4
CCOC(=O)c1ccc(NS(=O)(=O)c2ccc3c(c2)n(C)c(=O)n3C)cc1 | 11.7 | 0.1 | -0.2 | -2.5 | · | ·
COc1ccccc1NC(=O)c1ccc(NC(=O)c2nc3nccc(C)n3n2)cc1 | 10.5 | -2.1 | 5.3 | -2.5 | · | ·
O=C(Cn1nc(C(F)F)cc1C1CC1)N1CCCC1 | 13.7 | -0.8 | 2.2 | -2.1 | · | ·
CC(=O)NC12CC3CC(C1)CC(C(=O)N1CCN(S(=O)(=O)c4ccccc4[N+](=O)[O-])CC1)(C3)C2 | 1.9 | -2.6 | 6.3 | -0.5 | · | ·
COc1ccc(/C(C)=N/Nc2nncc3ccccc23)cc1 | -1.4 | 1.1 | -4.0 | 0.3 | · | ·
O=C(Nc1cccc(-c2cnc3ccccc3n2)c1)c1ccccc1 | 14.3 | -0.7 | 2.2 | -2.7 | · | ·
O=C(CN1C(=O)C2CC=CCC2C1=O)OCC(=O)c1ccc(Cl)c([N+](=O)[O-])c1 (stereo not drawn) | 89.5* | -4.9 | 38.2* | -16.2 | 59.1* | 21.0
CSc1nc(C)cc(Oc2ccc(=O)n(C)n2)n1 | 19.6 | -4.1 | 1.9 | -3.9 | · | ·
COc1ccc(OC)c(N=C2C(=O)Nc3ccccc32)c1 | 41.5* | -8.5 | 22.1 | -8.3 | 44.9* | -2.9
O=C(NNc1cc(Cl)cc(Cl)c1)c1cccs1 | 23.3 | -0.7 | 4.0 | -4.6 | · | ·
OC(CNC1Cc2ccccc2C1)COc1ccc(Cl)cc1 (stereo not drawn) | -8.8 | -3.6 | -13.9 | 1.8 | · | ·
COc1cc(/C=N/NC(=O)c2ccc(COc3cc(C)ccc3C(C)C)cc2)cc(OC)c1O | -23.8 | -0.2 | 6.3 | 4.6 | · | ·
Nc1nc(-c2ccccn2)nc(N)c1Cc1ccc(Cl)cc1Cl | 36.4* | -2.3 | 6.0 | -7.2 | -12.0 | -20.7
Cc1ccc(N/N=C/c2cccnc2)cc1 | 52.5* | 1.0 | -3.0 | -9.8 | -237.4 | -16.8
Cn1c(-c2ccc(F)cc2)cnc1NCc1ccccc1F | 37.7* | -0.2 | -17.6 | -7.4 | -9.6 | -4.9
OCC1OC(Oc2c[nH]c3ccccc23)C(O)C(O)C1O (stereo not drawn) | 57.9* | 0.9 | -3.3 | -10.7 | -4.9 | 20.5
C[C@@H]1NC(=O)N(c2ccc(F)cc2)C1=O | 10.9 | 1.4 | -5.2 | -2.3 | · | ·
Cc1c2c(nc3nc4ccccc4n13)CC(C)(C)CC2=O | 12.0 | 4.3 | -11.8 | -2.8 | · | ·
Cc1cccc2c1N(CCOc1ccccc1Cl)C(=O)C2=O | 34.5* | -0.3 | 0.8 | -5.7 | -0.9 | -6.7
COc1cc(C(C)=O)ccc1OCc1cn(CC(=O)c2ccc(O)cc2)nn1 | 31.7* | -2.3 | 8.7 | -6.8 | i | -24.9
COc1ccc(S(=O)(=O)NNc2nc(C)cc(C)n2)cc1Br | 30.8* | -0.4 | 1.0 | -5.6 | -1.6 | -8.1
CC(=O)N(C)c1ccc(N=C2C(=O)Nc3ccccc32)cc1 | 56.7* | -3.3 | 12.3 | -12.7 | i | -3.1
Cc1cccc(NC(=O)COc2ccc(/C=N\n3cnnc3)cc2)c1 | 13.8 | 3.5 | -12.6 | -2.7 | · | ·

Bioassay records deposited in PubChem by The Scripps Research Institute Molecular Screening Center.
